# Source: PubChem BioAssay
# MPTP block – mitochondrial permeability transition pore inhibitors, primary screen, biochemical, isolated mouse mitochondria, absorbance; Ca2+ swelling absorbance, 30 min; inhibition, % at 10 µM; 1.4% of 360,000 active; AID 602449, 2012;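 active = inhibition of 50% or more, scaled per plate between neutral and stimulator controls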;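 note: 0% = DMSO wells given calcium and 100% = 1 mM EGTA wells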
# rCAG RNA binder – binders of r(CAG) RNA repeats, primary screen, biochemical, fluorescence; inhibition, % at 3 µM; 1.3% of 370,000 active; r(CAG) RNA repeat, TO-PRO-1 dye displacement fluorescence;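 active = inhibition above the plate cutoff, the mean of all test compounds on that plate plus 3 SD, cut at about 35% in these data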;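 note: 0% = DMSO alone and 100% = 100 µM mitoxantrone as full dye displacement; higher means more dye released from RNA so lower well fluorescence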
# ADAM10 inh – human ADAM10 inhibitors, primary screen, biochemical, QFRET, HTS | Disintegrin and metalloproteinase domain-containing protein 10 (Homo sapiens), O14672 | inhibition, % at 7 µM | recombinant ADAM10, EDANS/DABCYL FRET peptide cleavage, 3 h | 0.62% of 370,000 active | AID 720582, 2013;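 active = inhibition above a per-campaign cutoff equal to the mean of compounds falling between control-based bounds plus 3 SD, cut at about 20% in these data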;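 note: 0% = DMSO wells while the 100% control is not disclosed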
# KLK7 zymogen act – proKLK7 zymogen activators, primary screen, biochemical, fluorescence intensity; Kallikrein-7 (Homo sapiens), P49862; purified proKLK7, EDANS-DABCYL substrate fluorescence; 100% is mature enzyme control, 0% vehicle; activation, % at 7 µM; 0.9% of 370,000 active; AID 652039, 2013;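 active = activation above the mean of all tested compounds plus 3 SD, computed per campaign excluding outliers beyond control limits, cut at about 13% in these data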
# ADAM17 inh – ADAM17 inhibitors, primary screen, biochemical, QFRET; Disintegrin and metalloproteinase domain-containing protein 17 (Homo sapiens), P78536; recombinant ADAM17, EDANS/DABCYL FRET peptide cleavage; inhibition, % at 6.95 µM; 0.83% of 370,000 active;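 active = inhibition above the mean of compounds lying between control limits plus 3 SD, set per campaign, cut at about 8.5% in these data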;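 note: 0% = DMSO-only wells as the low control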
# Target sequence (P78536 215-824 limits assumed): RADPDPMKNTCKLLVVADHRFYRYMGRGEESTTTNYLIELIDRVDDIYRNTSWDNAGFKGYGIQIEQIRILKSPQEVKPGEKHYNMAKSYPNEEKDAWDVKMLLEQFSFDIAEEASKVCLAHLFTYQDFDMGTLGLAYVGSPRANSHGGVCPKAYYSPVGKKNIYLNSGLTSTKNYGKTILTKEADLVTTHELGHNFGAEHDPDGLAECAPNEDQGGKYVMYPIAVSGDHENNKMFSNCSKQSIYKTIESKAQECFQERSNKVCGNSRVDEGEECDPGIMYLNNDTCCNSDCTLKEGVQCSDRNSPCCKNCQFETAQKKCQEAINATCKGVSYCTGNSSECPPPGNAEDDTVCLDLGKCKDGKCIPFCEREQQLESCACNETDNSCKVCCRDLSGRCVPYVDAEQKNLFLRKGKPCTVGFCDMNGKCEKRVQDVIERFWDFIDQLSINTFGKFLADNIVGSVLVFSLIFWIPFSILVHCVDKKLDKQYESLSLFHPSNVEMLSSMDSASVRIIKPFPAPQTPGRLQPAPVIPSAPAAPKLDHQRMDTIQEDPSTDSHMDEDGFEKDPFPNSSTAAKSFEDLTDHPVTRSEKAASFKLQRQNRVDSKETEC
# Pemphigus Ab inh – inhibitors of pemphigus antibody binding to DSG3, primary screen, biochemical, bead-based, flow cytometry, scFv-GFP; binding (percent of control), % at 10 µM; 0.48% of 310,000 active; DSG3-coupled beads, scFv-anti-DSG3-GFP binding; active compounds read low; Desmoglein-3 (Homo sapiens), P32926;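 active = binding more than 3 SD below its plate's average and above zero; inconclusive = below that plate limit but binding exactly zero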;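 note: hits lower antibody fragment binding to DSG3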
# proKLK7 act conf – proKLK7 zymogen activators, confirmation, biochemical, fluorescence intensity, triplicate; shares compounds with KLK7 zymogen act; purified proKLK7, EDANS-DABCYL substrate fluorescence; scaled: vehicle 0, mature enzyme 100; activation, % at 7 µM; 68% of 3,200 active;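 active = activation, as change over the incubation, above the mean of all tested compounds plus 3 SD, cut at about 13% in these data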
# EDANS interfere – EDANS-DABCYL substrate optical interference, artefact control for kallikrein-7 zymogen activator project, biochemical, fluorescence intensity, high throughput | shares compounds with KLK7 zymogen act | no enzyme, 4 h; solvent 0%, active enzyme control 100% | activation, % at 7 µM | 80% of 3,200 active;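 active = activation above the all-compound mean plus 3 SD, ignoring values outside control-based bounds, cut at about 4.8% in these data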;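 note: value is the 4 h activation minus the activation read at time zero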
# K7 EDANS ctr – counter-screen for kallikrein-7 activators: EDANS-DABCYL interference, dose response | 20% of 250 active | EDANS-DABCYL peptide fluorescence interference, no enzyme | EC50, µM | AID 720493 | shares compounds with KLK7 zymogen act;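 active = compounds that raise the fluorescence signal in this interference counterscreen, with EC50 at or below 10 µM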;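 note: intact quenched peptide substrate alone read at 355 nm excitation and 520 nm emission; signal is fluorescence gain from T0 to T4 after four hours at room temperature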
# An asterisk follows results filed as active; i = inactive; ? = inconclusive; . = not tested or not shown. The list is not random: actives were taken first. Their share in the collection is about 4.7%.
SMILES,MPTP block,rCAG RNA binder,ADAM10 inh,KLK7 zymogen act,ADAM17 inh,Pemphigus Ab inh,proKLK7 act conf,EDANS interfere,others
CCc1cc2c(=O)nc3n(c2s1)Cc1ccccc1/C3=C(/O)c1ccc(F)cc1,4.4,13.9,-69.2,23.4*,-15.4,93.0,64.5*,67.7*,
c1ccc(-c2nc3nc4ccccc4nc3n2CC2CCCO2)cc1 (centres undefined),2.0,-6.0,i,17.6*,-491.2,105.1,5.3,7.8*,
NC(=O)c1ccsc1NC(=O)COC(=O)c1cc(Cl)ccc1O,-0.5,10.5,-42.6,75.5*,-20.9,93.7,89.9*,91.3*,
CCC1(OC(=O)CN(C)C)C(=O)OCc2c1cc1n(c2=O)Cc2cc3c(N)cccc3nc2-1 (centres undefined),-0.8,.,.,.,.,89.7,.,.,
CCOC(=O)N1CCN(C(=O)COc2ccc3c(c2)C(=O)CC2(CCN(C(C)=O)CC2)O3)CC1,0.7,-8.0,i,25.5*,-477.8,93.9,70.7*,74.8*,
C=CCN=C1NC(c2ccc(Cl)cc2)C(C(=O)OC)=C(C)N1C (centres undefined),.,5.3,-4.8,0.2,0.9,.,.,.,
NC(c1ccccc1)c1csc(Nc2ccc(C(F)(F)F)cn2)n1 (centres undefined),3.4,7.5,-4.5,-0.3,2.1,.,.,.,
C[C@]12c3[nH]c4cc(-c5ccco5)ccc4c3CCN1C(=O)[C@@H](CC(=O)NCCN1CCOCC1)C[C@@H]2C(=O)N1CCOCC1,0.1,2.8,-246.5,51.5*,-64.0,97.2,35.5*,50.6*,
COc1ccc(/C=N/Nc2nnc(Cc3ccc(OC)c(OC)c3)c(=O)[nH]2)cc1OC,-2.1,3.7,18.3,0.8,3.9,109.7,.,.,
COc1cc(/C=C/C(=O)N2C(=O)c3cccc(N)c3C2=O)cc(OC)c1OC,1.8,6.5,-143.7,21.0*,-46.3,95.9,307.1*,297.0*,
COC(=O)CCN1CCSCCS1(=O)=O,.,-0.9,-11.9,0.0,-3.8,.,.,.,
COc1cc(OC)cc(C(=O)NCC2CCN(C(=O)C(=O)c3cccs3)CC2)c1,.,2.2,-6.7,0.4,2.0,.,.,.,
COc1c2c(cc3c1c(=O)c1ccccc1n3C)OCO2,.,0.7,i,45.2*,-279.3,.,56.0*,76.6*,
O=C(Nc1ccc(Nc2cccnc2)cc1)c1c[nH]c2ccccc12,.,11.3,-28.9,-0.5,-11.0,.,.,.,
COCCNc1oc(-c2ccc(Cl)cc2)nc1C#N,1.6,-0.6,i,22.3*,-495.9,.,12.8*,12.1*,
COc1ccccc1-n1c(SCC(=O)NC2CCS(=O)(=O)C2)nc2cc([N+](=O)[O-])ccc21 (centres undefined),0.8,-1.1,9.7,-0.3,0.6,106.5,.,.,
N=c1c(C(=O)NCc2ccc(F)cc2)cc2c(=O)n3ccccc3nc2n1Cc1cccnc1,0.3,-2.9,i,26.3*,i,106.9,-5.5,-8.1,
CCOc1cc2c(C#N)c(N3CCNCC3)nc(N)c2c(N)n1,-0.9,9.8,i,68.9*,-153.2,.,67.3*,64.1*,
Cc1cc(=O)oc2c(CN3CCCC3)c(O)c(Cl)cc12,-1.3,24.4,i,46.1*,i,94.4,62.4*,72.1*,
COC(=O)[C@]12C[C@H](CC(=O)N3CCCCC3)C(=O)N(Cc3ccccc3)C1=C[C@H](C1CCCC1)O[C@@H]2C,.,0.6,7.6,0.9,-3.4,.,.,.,
CCOC(=O)c1cc2c(=O)n3ccccc3nc2n(CCCOC)c1=NC(=O)c1ccncc1,0.2,-7.7,i,17.7*,i,117.8,4.1,3.7,
C=CCN(CC=C)Cc1c(O)ccc2c(=O)c(-c3ccccc3)coc12,-0.5,-2.5,i,37.6*,-223.3,91.5,25.6*,28.6*,
COc1ccc(NC(=O)c2cc(C3CCCCN3C(=O)OCc3ccccc3)on2)c(C)c1 (centres undefined),-0.4,2.9,-0.8,1.4,2.0,.,.,.,
Cc1ccc(C2CN(CCC(N)=O)C(=O)CO2)cc1 (centres undefined),-0.9,0.9,0.4,-0.1,-0.5,100.9,.,.,
OCCCCc1nccc2c1[nH]c1ccccc12,1.0,-0.6,i,35.5*,-363.4,87.4,29.3*,37.0*,
SMILES,MPTP block,rCAG RNA binder,ADAM10 inh,KLK7 zymogen act,ADAM17 inh,Pemphigus Ab inh,proKLK7 act conf,EDANS interfere,others
COCc1cc(C)nc(OCC(=O)N/N=C/c2ccc(O)cc2)c1C#N,0.7,1.2,-5.1,-0.7,-2.6,105.2,.,.,
O=C(COC(=O)c1cc(Cl)ccc1O)NCCNC(=O)COC(=O)c1cc(Cl)ccc1O,1.4,0.6,-9.4,4.5,-4.7,105.0,.,.,
COC(=S)Nc1cccc(C(F)(F)F)c1,3.0,6.3,0.6,-0.1,-2.6,95.6,.,.,
CCOC(=O)COc1ccc2nsnc2c1Cl,-1.1,-0.8,-258.2,38.1*,-90.8,105.3,36.8*,40.7*,
COC(=O)C1=C(C)N(Cc2ccccc2C(F)(F)F)C(=NCc2ccc3c(c2)OCO3)NC1c1ccccc1 (centres undefined),.,5.6,-6.6,0.0,-3.5,.,.,.,
CCCS(=O)(=O)NC(=O)C1(C)CCN(C(=O)c2oc3ccccc3c2C)C1 (centres undefined),1.2,6.8,-2.9,0.4,-2.2,.,.,.,
COc1ccc(-c2coc3c(CN4CCCCC4C)c(O)ccc3c2=O)cc1 (centres undefined),1.0,3.9,i,45.7*,-472.1,95.2,69.4*,57.8*,
Cc1cnc(-c2nnc(N(C)C(=O)C3CCCO3)s2)cn1 (centres undefined),0.2,1.8,-57.4,74.5*,-19.4,99.7,114.0*,108.0*,
CCOCCCn1c(=N)c(C(=O)NCCN2CCOCC2)cc2c(=O)n3cccc(C)c3nc21,0.2,-0.8,i,45.3*,-433.5,107.1,13.6*,3.4,K7 EDANS ctr=>69.5
COc1ccc(-c2cc(CNc3nc4cc(-c5ccccc5C)sc4c(=O)n3C)on2)cc1,0.7,10.1,-0.4,0.2,-3.2,.,.,.,
